Inconclusive results are not listed. Calls of active or inactive are those of the source. Rule for the calls: active = hit-call score of the fitted dose curve at least 0.9, where 1 is the maximum; inconclusive = response in the unintended direction; inactive = score below 0.9.
What follows are compounds tested against PGR (gene 5241) (UniProt P06401) (assay: NVS_NR_hPR: NovaScreen (NVS) Nuclear Receptor Binding Assay for human Progestron Receptor (PR) (AID 2283360);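 note: active means loss of bound radioligand signal versus DMSO baseline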).
Description: NVS_NR_hPR is a biochemical, single-readout assay that uses extracted gene-proteins from T47D in a cell-free assay. Measurements were taken 18 hours after chemical dosing in a 96-well plate.NVS_NR_hPR is one of one assay component(s) measured or calculated from the NVS_NR_hPR assay. It is designed to make measurements of radioligand binding, a form of binding reporter, as detected with scintillation counting signals by Lysate-based radiodetection technology.Data from the assay component NVS_NR_hPR was analyzed into 1 assay endpoint. This assay endpoint, NVS_NR_hPR, was analyzed in the positive analysis fitting direction relative to DMSO as the negative control and baseline of activity. Using a type of binding reporter, loss-of-signal activity can be used to understand changes in the binding as they relate to the gene PGR. Furthermore, this assay endpoint can be referred to as a primary readout, because the performed assay has only produced 1 assay endpoint. To generalize the intended target to other relatable targets, this assay endpoint is annotated to the nuclear receptor intended target family, where the subfamily is steroidal.
Binding assays used specific radioligands (tritiated, iodinated) with non-radioactive competitive displacement ligands in agonist or antagonist protocols (as indicated) and various reference compounds and inhibitors to titrate specific binding to receptors and transporters. Most enzyme assays (CYPs, kinases, phosphatases, proteases, HDACs) used recombinant protein and specific substrates (fluorescence mostly, some colorimetric and radioactive) and inhibitors, followed by a biochemical separation of substrate and product. All assays for the biochemical HTS were initially run in duplicate at a single concentration (10 uM for CYP450 assays and 25 uM for all others). […] Each assay was run with positive and negative controls, and concurrent controls on every plate. The follow-up (secondary) screen tested active chemical-pairs in concentration series, as well as a few additional assays not tested in the primary screen, some selected negative inactives, and several cases re-run in the concentration series for confirmatory purposes.

Chain of PGR (gene 5241) (P06401 whole entry, looked up): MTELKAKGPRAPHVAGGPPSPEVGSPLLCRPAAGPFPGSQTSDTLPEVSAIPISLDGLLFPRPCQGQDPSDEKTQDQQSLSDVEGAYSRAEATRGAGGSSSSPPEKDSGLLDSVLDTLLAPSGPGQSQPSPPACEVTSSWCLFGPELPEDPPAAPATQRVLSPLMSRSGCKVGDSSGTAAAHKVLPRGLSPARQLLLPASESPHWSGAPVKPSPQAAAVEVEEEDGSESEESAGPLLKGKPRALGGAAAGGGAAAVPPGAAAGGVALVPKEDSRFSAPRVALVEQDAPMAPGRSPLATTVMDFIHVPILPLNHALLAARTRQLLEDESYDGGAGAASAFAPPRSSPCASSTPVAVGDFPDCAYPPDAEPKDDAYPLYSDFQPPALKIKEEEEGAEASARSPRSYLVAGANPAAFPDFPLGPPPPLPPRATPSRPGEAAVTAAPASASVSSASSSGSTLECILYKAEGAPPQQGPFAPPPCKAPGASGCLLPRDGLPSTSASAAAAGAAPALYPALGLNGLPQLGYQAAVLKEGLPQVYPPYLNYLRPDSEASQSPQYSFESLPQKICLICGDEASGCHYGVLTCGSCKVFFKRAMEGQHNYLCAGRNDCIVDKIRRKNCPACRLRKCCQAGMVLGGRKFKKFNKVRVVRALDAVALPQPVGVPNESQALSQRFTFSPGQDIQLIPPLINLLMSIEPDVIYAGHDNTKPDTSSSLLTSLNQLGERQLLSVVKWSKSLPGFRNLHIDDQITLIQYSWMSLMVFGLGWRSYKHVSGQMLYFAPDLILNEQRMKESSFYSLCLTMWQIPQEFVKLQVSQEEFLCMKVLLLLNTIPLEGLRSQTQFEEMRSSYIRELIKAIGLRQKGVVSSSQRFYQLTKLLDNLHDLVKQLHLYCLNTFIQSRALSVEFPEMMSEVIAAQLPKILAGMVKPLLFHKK

| SMILES | AC50 | outcome |
| --- | --- | --- |
| CCOc1ccc2c(c1)C(C)=CC(C)(C)N2 | 9.2 µM (active) |  |
| CC1(C)CC(N=C=O)CC(C)(CN=C=O)C1 (stereo unspecified) | 11.7 µM (active) |  |
| COC(=O)c1ccc(O)cc1 |  | inactive |
| Nc1ccccc1N |  | inactive |
| c1cc(-c2ccncc2)ccn1 |  | inactive |
| CNCc1cc(F)ccc1Oc1ccc(Cl)c(Cl)c1 |  | inactive |
| CN[C@H]1CC[C@@H](c2ccc(Cl)c(Cl)c2)c2ccc(S(N)(=O)=O)cc21 |  | inactive |
| Oc1ccc2c(c1)OC[C@@H](N1CCC(O)(c3ccc(F)cc3)CC1)[C@H]2O |  | inactive |
| Nc1ccc(S(=O)(=O)c2ccc(N)cc2)cc1 |  | inactive |
| CCOC(=O)C(C)(C)Oc1ccc(Cl)cc1 |  | inactive |
| Cc1cc(NC(=O)C(=O)O)cc(C)c1Oc1ccc(O)c2c1CCC2 | 7.64 µM (active) |  |
| CCCCC(CC)COC(=O)CC(C(=O)OCC(CC)CCCC)S(=O)(=O)O (stereo unspecified) | 18.7 µM (active) |  |
| COCCOC[C@H](CC1(C(=O)NC2CCC(C(=O)O)CC2)CCCC1)C(=O)Oc1ccc2c(c1)CCC2 (stereo partly specified) |  | inactive |
| CCCCCCCC=O |  | inactive |
| COc1cc(S(=O)(=O)O)c(C)cc1N=Nc1c(O)ccc2cc(S(=O)(=O)O)ccc12 | 14.2 µM (active) |  |
| CCCCCCC(=O)OCC |  | inactive |

From PubChem BioAssay (EPA / NIEHS)
